Hits are enriched below; roughly 12% of the tested compounds scored in any of these assays.
BAZ2B inh: qHTS Assay for Inhibitors of BAZ2B; Bromodomain adjacent to zinc finger domain protein 2B (Homo sapiens), Q9UIF8; AlphaScreen BAZ2B-H3K14Ac peptide displacement; Potency, µM (series often up to 114 µM), without a hit: at the top dose activity change, negative = inhibition, usual class: inhibitors; 4.4% of 360,000 active; further: on the % scale 0 is the no-effect control and ±100 the full control effect; nearly all actives have a fitted effect of over 60% in size
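AlphaScreen luminescence quantifies BAZ2B engagement of H3K14Ac peptide; the protein and biotinylated peptide are both at 50 nM final, buffer PBS pH 7.4 with 0.01% Tween-20, all steps at room temperature.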
PLK1 PBD block: qHTS for Inhibitors of PLK1-PDB (polo-like kinase 1 - polo-box domain): Primary Screen. Serine/threonine-protein kinase PLK1 (Homo sapiens), P53350. Plk1 PBD binding of FITC phosphopeptide, fluorescence polarization. Potency, µM, without a hit: max response, negative = inhibition, hits mostly inhibitors. 2.8% of 360,000 active; further: series mostly up to about 57 µM; on the % scale 0 is the no-effect control and ±100 the full control effect; nearly all actives have a fitted effect of over 65% in size
G9a inh: qHTS Assay for Inhibitors of Histone Lysine Methyltransferase G9a | Histone-lysine N-methyltransferase EHMT2 (Homo sapiens), Q96KQ7 | G9a H3K9 monomethylation, AlphaScreen, 2 h | Potency, µM (top dose mostly 102 µM), without a hit: at the highest dose activity, negative = inhibition, most hits filed as inhibitors | 8.8% of 350,000 active; further: on the % scale 0 is the no-effect control and ±100 the full control effect; nearly all actives have a fitted effect of over 75% in size
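Chemiluminescent proximity detection of H3K9 monomethylation, read after 10 min bead incubation in the dark. Reaction: 20 nM G9a, 500 nM biotin-H3K9 peptide, 20 uM SAM cofactor, 2 h, room temperature, following 15 min enzyme-compound preincubation.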
Sfp inh: qHTS Assay for Inhibitors of Bacillus subtilis Sfp phosphopantetheinyl transferase (PPTase) | Biochemical Sfp PPTase activity, qHTS | Potency, µM, for inactives: largest response in the series, negative = inhibition, usual class: inhibitors | 3.5% of 310,000 active | AID 1490, 2009;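 further: the enzyme is Sfp with the accession as filed and its product quenches rhodamine fluorescence; 0% = enzyme reaction without inhibitor and -100% = no enzyme wells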
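Sfp 15 nM + cpd, 15 min RT; start w/ rhodamine-CoA 5 uM, BHQ-2-YbbR 12.5 uM (final); 50 mM Hepes pH 7.6, 10 mM MgCl2, 0.01% NP-40, 0.01% BSA; read 525/598 nm at 0 and 30 min.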
JMJD2A Tudor inh: qHTS Assay for Inhibitors of JMJD2A-Tudor Domain | Lysine-specific demethylase 4A (Homo sapiens), O75164 | AlphaScreen JMJD2A-Tudor / H3K4me3 peptide binding | Potency, µM (top dose mostly 114 µM), for the others: top-dose activity change, negative = inhibition, hits mostly inhibitors | 4.4% of 390,000 active | AID 504339, 2011; further: on the % scale 0 is the no-effect control and ±100 the full control effect; nearly all actives have a fitted effect of over 50% in size
HP1b chromo inh: HTS for Inhibitors of HP1-beta Chromodomain Interactions with Methylated Histone Tails. Potency, µM (doses to about 114 µM), inactives show at the highest dose activity change, negative = inhibition, most hits filed as inhibitors. AlphaScreen HP1-beta / biotin-H3K9me3 peptide binding. Chromobox protein homolog 1 (Homo sapiens), P83916. 0.56% of 390,000 active. AID 540317, 2011; further: nearly all actives have a fitted effect of over 70% in size
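AlphaScreen: HP1-beta (50 nM) preformed 30 min with biotin-H3(1-18)K9me3 peptide (50 nM) in PBS pH 7.4, 0.01% Tween-20. Compound added for 30 min at RT, then streptavidin donor/nickel chelate acceptor beads (10 ug/mL) for 30 min.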
* marks the source's active call; other numbers are inactive results; ? = inconclusive; . = no result shown; ! = a repeat was not active; [ ] = remark or other dose. The call rests on the fitted dose curve; in most records, active means well fitted curve in the direction sought with a large enough effect; inconclusive means small, poorly fitted or top-dose-only effect, or another doubt; inactive means no such curve, though single readings can be large; an effect the other way counts as inactive or inconclusive. Potency means the concentration at half of the fitted maximal effect.

SMILES	BAZ2B inh	PLK1 PBD block	G9a inh	Sfp inh	JMJD2A Tudor inh	HP1b chromo inh
COC(=O)C/C=C\[C@@H](C)[C@@H](/C=N\O[C@@H](C)c1cc(-c2c(C)cc(C)cc2C)no1)NS(=O)(=O)c1ccc(C)cc1	.	.	.	8%	.	.
CN(Cc1ccco1)C(=O)CSc1nc(C2CC2)n(-c2ccccc2)n1	?	-12%	32µM*	.	-19%	31%
CCOc1ccc(C(c2c(O)cc(C)n(Cc3ccco3)c2=O)N2CCN(C)CC2)cc1 (stereo not given)	-10%	.	?	.	?	1%[57 µM]
CC1(C)SC2[C@@H](N=CN3CCCCCC3)C(=O)N2[C@H]1C(=O)O (stereo not given in full)	.	.	5%[59 µM]	-11%	.	.
N#C/C(=C\c1cccc(O)c1)c1nc2ccccc2o1	-25%	-14%	-26%	79µM*	-23%	3%
CC(CN1c2ccccc2Sc2ccccc21)N(C)C (stereo not given)	45µM*	-18%	15µM*!	50µM*!	?	-14%
N#Cc1c(Cl)nsc1NCCN1CCOCC1	-2%	-11%	-8%	13%	3%	40%
COc1ccc(N(Cc2cccs2)C(=O)COc2ccc(C(C)C)cc2)cc1	53%	.	76%[59 µM]	.	43%	96%
Cc1nn(S(=O)(=O)c2ccc(Cl)cc2)c(C)c1S(=O)(=O)N1CCOCC1	-8%	-18%	?	11%	?	7%
Cc1ccc2cc(C#N)c(NCCCNC(=O)C3CCCO3)nc2c1 (stereo not given)	0%	-2%	?	79µM*	-2%	42%
COc1ccccc1N1CCN(C(=O)c2cnn(C(C)(C)C)c2C2CCN(C(=O)OC(C)(C)C)CC2)CC1	7%[57.1 µM]	.	-7%[59 µM]	.	-12%	39%
CC(C(=O)N(C)C1CCS(=O)(=O)C1)N1C(=O)/C(=C/c2ccc(F)cc2)SC1=S (stereo not given)	?	?	?	50µM*	-32%	-14%
O=C(NCc1ccco1)c1cc([N+](=O)[O-])ccc1N1CCCCC1	?	24µM*	?	7%	?	-30%
Cc1cccc(C(=O)Nc2nc(-c3ccc(Br)cc3)ns2)c1	1%	.	?	.	-2%	38%
CCOC(=O)C1CCN(C(=O)CSc2n[nH]c(-c3ccc(OC)cc3)n2)CC1	5%	.	6%[59 µM]	.	1%	33%[57 µM]
S=c1[nH]nc(-c2cccs2)n1Cc1ccccc1	-33%	-20%	?	2%	?	-30%
CC1(C(=O)NCc2ccccc2)CCC(=O)N1CCc1c[nH]c2ccccc12 (stereo not given)	.	-13%	.	.	.	.
CCCc1nnc(NC(=O)c2ccc([N+](=O)[O-])cc2)s1	8%	4%	4%[59 µM]	13%	-7%	28%
Cc1ccc(S(=O)(=O)N2CCN(C(=O)c3ccco3)CC2)cc1	-13%	-25%	-4%	5%	?	-8%
CN=c1scc(-c2ccccc2F)n1/N=C/c1ccc[nH]1	32µM*	-3%	18µM*	-7%	50µM*	40µM*
COc1ccc(NC(=O)C2(C)Cc3c(-c4ccc(N(C)C)cc4)ccnc3O2)cc1OC (stereo not given)	.	-7%	.	.	.	.
COc1ccccc1CNc1nc(C)c(C(=O)N(C)C)s1	-22%	24µM*	14µM*	45µM*	-6%	?
COC(=O)c1sc(-c2ccc(Cl)cc2)cc1NC(=O)/C=C/C(=O)O	-11%	-12%	-28%	?	-8%	40%
COC(=O)c1sccc1-c1ccc(/C=N/OC(=O)c2ccccc2)o1	1%	-8%	-1%	50µM*	-14%	13%
C=CCSC1=C(C#N)C(c2ccccc2)CC(=O)N1 (stereo not given)	6%	-13%	50µM*	-29%	-24%	25%
SMILES	BAZ2B inh	PLK1 PBD block	G9a inh	Sfp inh	JMJD2A Tudor inh	HP1b chromo inh
Cc1cc(C)c2nc(N3CCN(C(=O)c4ccco4)CC3)sc2c1	?	-3%	-5%[0.501 µM]	.	-20%	-3%
O=C(O)c1c[nH]c2cc(C(F)(F)F)ccc2c1=O	50µM*	-3%	39%[0.501 µM]	2%	0%	14%
COc1ccc(NC(=S)NCCc2ccc(S(N)(=O)=O)cc2)c(OC)c1	2%	-24%	35µM*	?	5%[11.4 µM]	26%
O=C(/C=C/c1ccc(Cl)cc1)Nc1nccs1	-8%	-9%	-2%	8%	-20%	28%
CCOC(=O)C1CCN(Cc2ccc(OC)c(OCc3ccccc3)c2)CC1	56µM*	-10%	28µM*	-17%	-30%	2%
N#C/C(=C\c1ccc(N2CCOCC2)o1)C(=O)NCCc1ccccc1	-27%	92%	32µM*	5%	-32%	21%
OC1CCCN(CC(O)COC(c2ccc(F)cc2)c2ccc(F)cc2)C1 (stereo not given)	50µM*	-4%	45µM*	?	10µM*	-12%
COc1cc(C(CCN2CCCC2)c2c(OC)cc(OC)c3c(-c4ccccc4)cc(=O)oc23)cc(OC)c1OC (stereo not given)	-18%	-9%	19%[59 µM]	-14%	?	-2%
Cc1ccc(S(=O)(=O)N(C)S(=O)(=O)c2ccc(C#N)cc2)cc1	-2%	.	45µM*	2%	.	.
O=C(NCCNC1CCN(Cc2ccccc2)CC1)c1cccs1	?	.	1.8µM*	?	.	.
CCc1ccc(NC(=O)CCCc2nnc3n(CC(C)C)c(=O)c4sccc4n23)cc1	-16%	.	-3%[59 µM]	.	-19%	12%
O=C(COC(=O)c1ccc(NS(=O)(=O)c2cccs2)cc1)NCc1ccco1	32µM*	?	?	35µM*	-29%[11.4 µM]	-21%
COC(=O)c1cc2oc3ccccc3c2n1Cc1nc(-c2ccc(OC)cc2)oc1C	-1%	.	-10%[59 µM]	.	-16%	25%
Clc1cccc(Cl)c1/C=N\Nc1nccs1	-21%	-4%	-47%[12.7 µM]	-1%	-28%	10%
CC(=O)NC(Cc1ccc(F)cc1)C(=O)NC1CCN(C(=O)Nc2ccccc2C)CC1 (stereo not given)	15%	7%	-24%	14%	-9%	31%
CCN(c1ccccc1)S(=O)(=O)c1ccc(C(=O)Nc2nnc(COC)o2)cc1	56µM*	-4%	5%	13%	56µM*	44%
CCc1ccc(C(=O)/C=C/c2cnn(C)c2C)s1	-5%	-6%	-3%[59 µM]	20%	1%	29%

Assay outcomes as filed in PubChem.
